TTR transcr act: activators of transthyretin transcription. SH-SY5Y TTR promoter Gaussia luciferase, luminescence; 100% = recombinant luciferase protein wells. actives 1.3% (n = 92,000). activation, % at 16.7 µM;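 active = activation above the mean of all tested compounds plus 3 SD, cut at about 9.5% in these data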;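 also: cells exposed to compounds for one day before reading; 0% = median of all test compound wells on the plate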
HuH7 TTR inh: HuH7 TTR transcription inhibition, counter-screen; HuH7 TTR promoter-Gaussia luciferase reporter, luminescence; AID 1117279; actives 4% (n = 1,100); shares compounds with TTR transcr act; inhibition, % at 16.7 µM;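 active = average inhibition above the solvent-only control wells' mean plus 3 SD, cut at about 15% in these data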;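 also: 0% = cells with DMSO only and 100% = cells with inhibitor control FD; inhibitors lower well luminescence so higher value means more inhibition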
TTR up confirm: confirmation of human transthyretin transcription activators. AID 1117280. shares compounds with TTR transcr act. SHSY5Y TTR promoter Gaussia luciferase, luminescence; 100% = purified Lucia enzyme wells, no cells. 1,100 tested, under 10 active. activation, % at 16.7 µM;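 active = mean activation above a set limit taken from the earlier primary screen, cut at about 11% in these data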;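 also: 0% = DMSO-treated cells and 100% = recombinant Lucia luciferase without cells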
* marks the source's active call; other numbers are inactive results. The sample as a whole holds a higher share of hits than the screen did.

SMILES	TTR transcr act	others
O=C(Cc1ccccc1)c1c[nH]c(C(=O)NCc2ccncc2)c1	2
COc1cc(NC(=S)N2CCCCC2C)cc(OC)c1OC (stereo not given)	0
O=C(NCCNS(=O)(=O)c1ccc(C(F)(F)F)cc1)N1CCOCC1	12*	HuH7 TTR inh=-6;TTR up confirm=0
CCOC(=O)N1CCN(C(=O)CNC(=O)c2nn(-c3ccc(OC)cc3)c(=O)c3ccccc23)CC1	15*	HuH7 TTR inh=-18;TTR up confirm=1
COc1ccc(CNC(=O)C(OC(=O)c2ccco2)c2ccccc2F)cc1 (stereo not given)	-2
CC(C)CCN1NC2(CCCC(C)C2)NC1=S (stereo not given)	13*	HuH7 TTR inh=-1;TTR up confirm=-1
COC(=O)[C@]12C[C@H](CC(=O)NCc3cccc(C(F)(F)F)c3)C(=O)N(Cc3ccc(Cl)cc3Cl)C1=C[C@H](C1CCCC1)O[C@@H]2C	0
COc1ccc(C(C)NC(=O)CCc2ccccc2)cc1 (stereo not given)	0
CC1(C)CC(=O)C2=C(C1)OC(N)=C(C#N)[C@@H]2c1ccccc1[N+](=O)[O-]	0
C[C@]12CC[C@H](O)CC1=C[C@H](O)C1C2CC[C@@]2(C)C1CC[C@@]2(O)C#Cc1ccc(CN)cc1 (stereo not given in full)	12*	HuH7 TTR inh=1;TTR up confirm=0
O=C(CC1C(=O)NCCN1Cc1ccccc1C(F)(F)F)NC1CCCCCC1 (stereo not given)	10*	HuH7 TTR inh=-7;TTR up confirm=2
C[C@@H]1CN([C@H](C)CO)C(=O)CCCn2nncc2CO[C@H]1CN(C)C(=O)c1ccccc1	2
Cc1ccccc1C(=O)NC1CCCCN(C(C)C)C1=O (stereo not given)	1
Cc1ccc(S(=O)(=O)NC(=O)Nc2nnc(C3CC3)s2)cc1	-1
Cc1csc(NC(=O)CSc2nnc(-c3ccc(Cl)cc3)n2N)n1	44*	HuH7 TTR inh=-34;TTR up confirm=0
Cn1c(NC(=O)c2ccc(Cl)s2)cc(=O)n(C)c1=O	-1
COCC(=O)Nc1cc(OC)ccc1OC	6
COc1ccccc1-c1ccc([C@@H]2C[C@H]3[C@H](CON3C)CN2CC2CCCCC2)cc1	1
COc1ccc(-c2cc(C(F)(F)F)n3nc(C)cc3n2)cc1	14*	HuH7 TTR inh=9;TTR up confirm=-1
CC(C)CCN1CCC[C@]2(N[C@H](c3ccccc3)[C@@H]3C(=O)N(Cc4ccccc4)C(=O)[C@@H]32)C1=O	2
C[C@H](NC(=O)OC(C)(C)C)C(=O)N/N=C/c1ccc2nccnc2c1	-1
Cc1ccc(S(=O)(=O)n2ccc(-c3cccc(OCc4c(F)cccc4Cl)c3)n2)cc1	0
O=Nc1ccccn1	1
O=C(Nc1ccc(Cl)cc1)C1Cc2c(-c3ccc(Cl)cc3)ccnc2O1 (stereo not given)	1
COc1ccc(NC(=O)CN(C)S(=O)(=O)c2ccc3c(c2)c(=O)n(C)c(=O)n3C)cc1	0
SMILES	TTR transcr act	others
O=C(CCCSc1nc2ccccc2s1)NCc1ccc2c(c1)OCO2	0
COc1ccc(CCC(=O)N2CCN(C3CCCCC3)CC2)cc1	14*	HuH7 TTR inh=-14;TTR up confirm=0
C[C@@H]1CCN(C2CC2)S(=O)(=O)c2c(cccc2N2CC[C@H](O)C2)O1	-1
O=C(CSc1ccc(Cl)cc1)Nc1cccc(-c2nc3ncccc3o2)c1	-2
CCOC(=O)[C@@]12CCC3=C1N(CCC3)C(=O)[C@H](CC(=O)NCCC(C)C)C2	-1
O=C(NNC(=O)c1ccco1)c1ccc(NS(=O)(=O)c2cccs2)cc1	14*	HuH7 TTR inh=-8;TTR up confirm=0
COc1ccc(OC)c(NC(=O)c2cccnc2Sc2ccccc2)c1	4
Cc1ccc(NC(=O)Nc2ccc3c(c2)C(=O)OC3)cc1Cl	0
C[C@@H]1CCCN1c1cccc2c1S(=O)(=O)N(C1CC1)CCCO2	1
C[C@@H]1CN([C@@H](C)CO)C(=O)CCCn2cc(nn2)CO[C@H]1CN(C)S(=O)(=O)c1cccc(C#N)c1	-2
C[C@H](CO)N1C[C@H](C)[C@H](CN(C)C(=O)CC2CC2)Oc2cc(Br)ccc2S1(=O)=O	0
O=C(COc1ccccc1C(=O)NCc1ccccc1)Nc1ccc(I)cc1	0
O=C(NCc1ccccc1)c1ccc(C(=O)NCc2ccccc2)cc1	-2
CS(=O)(=O)N1N=C(c2cccs2)CC1c1ccccc1 (stereo not given)	1
CC[C@@]1(c2cccc(Cl)c2)C(=O)N(C(=O)OC(C)C)N1C(=O)OC(C)C	-2
COC(=O)[C@]12CCCCC=C1N(Cc1ccc(OC)cc1)C(=O)[C@@H]2CC(=O)NCC1CCCCC1	-1
COC(=O)[C@]12C[C@H](CC(=O)N3CCN(C(=O)c4ccco4)CC3)C(=O)N(Cc3ccc(Cl)cc3Cl)C1=C[C@H](C(C)C)O[C@@H]2C1CC1	2
O=C(Nc1ccc2ncccc2c1)c1ccccc1	1
CC(=O)Oc1cc(C(=O)OCC(=O)N2CCc3ccccc3C2)cc(OC(C)=O)c1OC(C)=O	1
Cc1ccc(/C(N)=N/OC(=O)c2ccc(Cl)cc2Cl)cc1	20*	HuH7 TTR inh=6;TTR up confirm=-1
CC/C(=N/NC(=O)CCC(=O)Nc1ccccc1OC)c1ccccc1	5
O=S1(=O)CCOC[C@H](c2ccccc2)N1Cc1cccc(F)c1	13*	HuH7 TTR inh=0;TTR up confirm=0
Cc1ccc2nc(SCC(=O)Nc3nonc3C)[nH]c2c1	10*	HuH7 TTR inh=-9;TTR up confirm=-1
C=CCc1cccc2cc(C(=O)OCC(=O)c3ccccc3)c(=O)oc12	-1
O=C(Cc1cc(=O)[nH][nH]1)N/N=C/c1c(Cl)cccc1Cl	-1
SMILES	TTR transcr act	others
CC(C)(C)c1cc(C(=O)NC2CC2)n(Cc2ccc(F)cc2)n1	9.7*	HuH7 TTR inh=-28;TTR up confirm=1
Cn1ccc2c(-c3ccc(F)cc3)cc3c(c21)C1CCC3C1 (stereo not given)	1
COc1ccc(NC(=O)C(c2ccccc2)c2ccccc2)c(OC)c1	1
Cc1cc(NC(=O)CCC(=O)N(Cc2ccco2)C2(C(=O)NC3CCCC3)CCCCC2C)no1 (stereo not given)	0
Nc1[nH]c(C(=O)c2ccccc2)c(-c2ccc(O)cc2)c1C(=O)NCCc1c[nH]c2ccccc12	-2
C#CCNC(=O)C[C@H]1C[C@@]2(C(=O)OC)C(=C[C@H](COCc3ccccc3)O[C@@H]2C)N(Cc2ccccc2)C1=O	0
CCCCOCCCNC(=O)C[C@H]1C(=O)N(Cc2ccc(OC)cc2)C2=CCCCC[C@@]21C(=O)OC	0
CCn1c(=O)c([N+](=O)[O-])c(NCCc2ccc(OC)c(OC)c2)c2ccccc21	-2
COc1cccc(OC)c1NC(=O)NC(=O)c1c(OC)c(Br)cc([N+](=O)[O-])c1OC	-1
CCN(C(=O)[C@@H](C1CC1)[C@@H](O)c1ccc(C(C)=O)cc1)c1ccccc1	0
CN(Cc1ccccc1F)C(=O)c1ccc(NC(=O)CC2SC(N3CCCCC3)=NC2=O)cc1 (stereo not given)	1
O=C(Cc1cccs1)N/N=C/c1ccccn1	15*	HuH7 TTR inh=-11;TTR up confirm=0
C=CCN(C(=O)[C@@H](C)[C@@H](O)c1ccc(Cl)cc1)c1ccccc1	0
COC(=O)CSc1nnc(-c2ccc(OC)c(OC)c2)o1	3
C#CCN1CC(COc2ccccc2)OCCS1(=O)=O (stereo not given)	0
COC(=O)[C@]12C[C@H](CC(=O)NCc3cccc(C(F)(F)F)c3)C(=O)N(Cc3cccc4ccccc34)C1=C[C@H](C(C)C)O[C@@H]2C1CC1	0

Screens deposited in PubChem BioAssay by The Scripps Research Institute Molecular Screening Center.
